# Data reported in paper PMC5540273 (PLoS ONE, 2017).
# Values joined by “and” are separate entries in the source; they are usually repeats but may differ in a detail not shown here. Identical values can stand only once. Like-named read-outs stand apart in the source and are kept apart here.
# Assays:
# PAK4 = conditions: concentration: 1 μM, replicates: in singlicate, n = 1
# PAK6 = conditions: concentration: 1 μM, replicates: in singlicate, n = 1
# PAK7 = conditions: concentration: 1 μM, replicates: in singlicate, n = 1
# PCTK1 = tested on: T1, PCTK1; conditions: concentration: 1 μM, replicates: in singlicate, n = 1
# T1 construct: gene CDK16
# PCTK2 = tested on: T2, PCTK2; conditions: concentration: 1 μM, replicates: in singlicate, n = 1
# T2 construct: gene CDK17
# PCTK3 = tested on: T3, PCTK3; conditions: concentration: 1 μM, replicates: in singlicate; n = 1
# T3 construct: gene CDK18
# PDGFRA = conditions: concentration: 1 μM, replicates: in singlicate, n = 1
# PDGFRB = conditions: concentration: 1 μM, replicates: in singlicate, n = 1
# PDPK1 = conditions: concentration: 1 μM, replicates: in singlicate, n = 1
# PFTAIRE2 = conditions: concentration: 1 μM, replicates: in singlicate; n = 1
# PFTK1 = tested on: T4, PFTK1; conditions: concentration: 1 μM, replicates: in singlicate, n = 1
# T4 construct: gene CDK14
# PHKG1 = conditions: concentration: 1 μM, replicates: in singlicate, n = 1
# PHKG2 = conditions: concentration: 1 μM, replicates: in singlicate, n = 1
# PIK3C2B = conditions: concentration: 1 μM, replicates: in singlicate; n = 1
# PIK3C2G = conditions: concentration: 1 μM, replicates: in singlicate, n = 1
# PIK3CA = conditions: concentration: 1 μM, replicates: in singlicate, n = 1
# PIK3CB = conditions: concentration: 1 μM, replicates: in singlicate, n = 1
# PIK3CD = conditions: concentration: 1 μM, replicates: in singlicate; n = 1
# PIK3CG = conditions: concentration: 1 μM, replicates: in singlicate, n = 1
# PIK4CB = tested on: T5, PIK4CB; conditions: concentration: 1 μM, replicates: in singlicate, n = 1
# T5 construct: gene PI4KB
# 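Note: KINOMEscan kinase panel screen.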
structure (smiles),measurement,setting,value
Cn1cc(-c2ccc3c(c2)CCN3C(=O)Cc2ccccc2Cl)c2c(N)ncnc21 [GSK2608885],%Inh,PAK4,0%
same,%Inh,PAK6,13%
same,%Inh,PAK7,23%
same,%Inh,PCTK1,7%
same,%Inh,PCTK2,0%
same,%Inh,PCTK3,0%
same,%Inh,PDGFRA,78%
same,%Inh,PDGFRB,99.9%
same,%Inh,PDPK1,23%
same,%Inh,PFTAIRE2,14%
same,%Inh,PFTK1,8%
same,%Inh,PHKG1,1%
same,%Inh,PHKG2,0%
same,%Inh,PIK3C2B,0%
same,%Inh,PIK3C2G,0%
same,%Inh,PIK3CA,0%
same,%Inh,PIK3CB,11%
same,%Inh,PIK3CD,30%
same,%Inh,PIK3CG,3%
same,%Inh,PIK4CB,8%
C[C@@H](Oc1cc(-n2cnc3ccc(NC(=O)NC(C)(C)C)cc32)sc1C(N)=O)c1ccccc1Cl [GSK346294],%Inh,PAK4,0%
same,%Inh,PAK6,2%
same,%Inh,PAK7,29%
same,%Inh,PCTK1,0%
same,%Inh,PCTK2,9%
same,%Inh,PCTK3,14%
same,%Inh,PDGFRA,4%
same,%Inh,PDGFRB,22%
same,%Inh,PDPK1,0%
same,%Inh,PFTAIRE2,11%
same,%Inh,PFTK1,24%
same,%Inh,PHKG1,0%
same,%Inh,PHKG2,13%
same,%Inh,PIK3C2B,0%
same,%Inh,PIK3C2G,0%
same,%Inh,PIK3CA,3%
same,%Inh,PIK3CB,5%
same,%Inh,PIK3CD,0%
same,%Inh,PIK3CG,6%
same,%Inh,PIK4CB,0%
CN1c2ccc(CNc3ccc(F)cc3)cc2-c2c(cnn2C)S1(=O)=O,%Inh,PAK4,0%
same,%Inh,PAK6,0%
same,%Inh,PAK7,0%
same,%Inh,PCTK1,0%
same,%Inh,PCTK2,0%
same,%Inh,PCTK3,0%
same,%Inh,PDGFRA,0%
same,%Inh,PDGFRB,0%
same,%Inh,PDPK1,12%
same,%Inh,PFTAIRE2,0%
same,%Inh,PFTK1,0%
same,%Inh,PHKG1,0%
same,%Inh,PHKG2,0%
same,%Inh,PIK3C2B,19%
same,%Inh,PIK3C2G,41%
same,%Inh,PIK3CA,0%
same,%Inh,PIK3CB,0%
same,%Inh,PIK3CD,0%
same,%Inh,PIK3CG,0%
same,%Inh,PIK4CB,0%
O=C(Nc1cccc(-c2nn3ncccc3c2-c2ccnc(Nc3cccc(C(F)(F)F)c3)n2)c1)c1c(F)cccc1F [GSK299495],%Inh,PAK4,0%
same,%Inh,PAK6,0%
same,%Inh,PAK7,0%
same,%Inh,PCTK1,6%
same,%Inh,PCTK2,0%
same,%Inh,PCTK3,23%
same,%Inh,PDGFRA,0%
same,%Inh,PDGFRB,99.7%
same,%Inh,PDPK1,0%
same,%Inh,PFTAIRE2,0%
same,%Inh,PFTK1,11%
same,%Inh,PHKG1,0%
same,%Inh,PHKG2,0%
same,%Inh,PIK3C2B,0%
same,%Inh,PIK3C2G,0%
same,%Inh,PIK3CA,0%
same,%Inh,PIK3CB,0%
same,%Inh,PIK3CD,25%
same,%Inh,PIK3CG,0%
same,%Inh,PIK4CB,0%
Cc1nnc(-c2ccc(C)c(-c3ccc(C(=O)Nc4ccc(NS(C)(=O)=O)cc4)cc3)c2)o1 [GW702865],%Inh,PAK4,0%
same,%Inh,PAK6,0%
same,%Inh,PAK7,6%
same,%Inh,PCTK1,0%
same,%Inh,PCTK2,7%
same,%Inh,PCTK3,12%
same,%Inh,PDGFRA,9%
same,%Inh,PDGFRB,36%
same,%Inh,PDPK1,0%
same,%Inh,PFTAIRE2,3%
same,%Inh,PFTK1,14%
same,%Inh,PHKG1,2%
same,%Inh,PHKG2,0%
same,%Inh,PIK3C2B,0%
same,%Inh,PIK3C2G,0%
same,%Inh,PIK3CA,0%
same,%Inh,PIK3CB,0%
same,%Inh,PIK3CD,10%
same,%Inh,PIK3CG,0%
same,%Inh,PIK4CB,0%
Cc1nnc(-c2ccc3occ(-c4ccc(C(C)O)cc4)c3c2)o1 (centres unmarked),%Inh,PAK4,10%
same,%Inh,PAK6,11%
same,%Inh,PAK7,1%
same,%Inh,PCTK1,18%
same,%Inh,PCTK2,11%
same,%Inh,PCTK3,1%
same,%Inh,PDGFRA,0%
same,%Inh,PDGFRB,8%
same,%Inh,PDPK1,0%
same,%Inh,PFTAIRE2,0%
same,%Inh,PFTK1,1%
same,%Inh,PHKG1,9%
same,%Inh,PHKG2,16%
same,%Inh,PIK3C2B,18%
same,%Inh,PIK3C2G,23%
same,%Inh,PIK3CA,9%
same,%Inh,PIK3CB,18%
same,%Inh,PIK3CD,0%
same,%Inh,PIK3CG,25%
same,%Inh,PIK4CB,0%
O=c1cc(N2CCOCC2)nc2n(Cc3cccc(F)c3)ccn12 [GSK2297430],%Inh,PAK4,0%
same,%Inh,PAK6,0%
same,%Inh,PAK7,0%
same,%Inh,PCTK1,5%
same,%Inh,PCTK2,0%
same,%Inh,PCTK3,27%
same,%Inh,PDGFRA,0%
same,%Inh,PDGFRB,12%
same,%Inh,PDPK1,32%
same,%Inh,PFTAIRE2,7%
same,%Inh,PFTK1,12%
same,%Inh,PHKG1,0%
same,%Inh,PHKG2,0%
same,%Inh,PIK3C2B,0%
same,%Inh,PIK3C2G,0%
same,%Inh,PIK3CA,0%
same,%Inh,PIK3CB,99%
same,%Inh,PIK3CD,6%
same,%Inh,PIK3CG,0%
same,%Inh,PIK4CB,0%
NCCNS(=O)(=O)c1ccc(-c2ccnc3[nH]ccc23)cc1 [GSK977617],%Inh,PAK4; 1 µM,82% and 75%
same,%Inh,PAK6; 1 µM,73% and 61%
same,%Inh,PAK7; 1 µM,90.8% and 77%
same,%Inh,PCTK1; 1 µM,1% and 2%
same,%Inh,PCTK2; 1 µM,7% and 0%
same,%Inh,PCTK3,0%
same,%Inh,PDGFRA; 1 µM,11% and 10%
same,%Inh,PDGFRB; 1 µM,80% and 65%
same,%Inh,PDPK1; 1 µM,11% and 0%
same,%Inh,PFTAIRE2,25%
same,%Inh,PFTK1; 1 µM,16% and 27%
same,%Inh,PHKG1; 1 µM,45% and 25%
same,%Inh,PHKG2; 1 µM,75% and 60%
same,%Inh,PIK3C2B,0%
same,%Inh,PIK3C2G; 1 µM,32% and 12%
same,%Inh,PIK3CA; 1 µM,0% and 3%
same,%Inh,PIK3CB; 1 µM,43% and 15%
same,%Inh,PIK3CD,0%
same,%Inh,PIK3CG; 1 µM,80% and 68%
same,%Inh,PIK4CB; 1 µM,64% and 26%
CC(C)(C)n1cnc2c(N)ncnc21 [SKF-97359],%Inh,PAK4,21%
same,%Inh,PAK6,0%
same,%Inh,PAK7,6%
same,%Inh,PCTK1,0%
same,%Inh,PCTK2,0%
same,%Inh,PCTK3,0%
same,%Inh,PDGFRA,0%
same,%Inh,PDGFRB,0%
same,%Inh,PDPK1,0%
same,%Inh,PFTAIRE2,8%
same,%Inh,PFTK1,0%
same,%Inh,PHKG1,14%
same,%Inh,PHKG2,24%
same,%Inh,PIK3C2B,0%
same,%Inh,PIK3C2G,0%
same,%Inh,PIK3CA,0%
same,%Inh,PIK3CB,0%
same,%Inh,PIK3CD,0%
same,%Inh,PIK3CG,0%
same,%Inh,PIK4CB,25%
O=c1cc(N2CCOCC2)nc2n(Cc3cccc4ccccc34)ccn12 [GSK2333389],%Inh,PAK4,0%
same,%Inh,PAK6,0%
same,%Inh,PAK7,0%
same,%Inh,PCTK1,2%
same,%Inh,PCTK2,0%
same,%Inh,PCTK3,7%
same,%Inh,PDGFRA,0%
same,%Inh,PDGFRB,6%
same,%Inh,PDPK1,10%
same,%Inh,PFTAIRE2,29%
same,%Inh,PFTK1,0%
same,%Inh,PHKG1,2%
same,%Inh,PHKG2,0%
same,%Inh,PIK3C2B,0%
same,%Inh,PIK3C2G,0%
same,%Inh,PIK3CA,0%
same,%Inh,PIK3CB,99.7%
same,%Inh,PIK3CD,89%
same,%Inh,PIK3CG,3%
same,%Inh,PIK4CB,6%
